9 compounds from PubChem BioAssay (NCI) can be followed below.

Common to all, as to assay: NCI-60 one-dose screen, 48 h (100 = growth as untreated, 0 = no growth, -100 = all killed)
The subject of one experiment is NCI-H226 lung. To be noted: 10 µM unless noted.
The subject of the next experiment is NCI-H322M lung. Particulars: 10 µM unless noted.
In another experiment the test system is HOP-62 NSCLC. Particulars: 10 µM unless noted.
A further experiment has as its system NCI-H460 lung. To be noted: 10 µM unless noted.
Another experiment relates to HOP-92 NSCLC. Particulars: 10 µM unless noted.
For the next experiment, the system named is NCI-H522 lung. Particulars: 10 µM unless noted.
A further experiment concerns A549/ATCC NSCLC. To be noted: 10 µM unless noted.
A further experiment concerns 786-0 renal. Particulars: 10 µM unless noted.
For the next experiment, the system named is COLO 205 colon. To be noted: 10 µM unless noted.
The next experiment relates to DU-145 prostate. Particulars: 10 µM unless noted.
Another experiment deals with K-562 leukemia. To be noted: 10 µM unless noted.
The test system of a further experiment is MALME-3M melanoma. Particulars: 10 µM unless noted.
The test system of a further experiment is MDA-MB-231 breast. To be noted: 10 µM unless noted.
The subject of a further experiment is SF-268 CNS. Particulars: 10 µM unless noted.
In another experiment the test system is SF-295 CNS. To be noted: 10 µM unless noted.
The next experiment has as its system SF-539 CNS. To be noted: 10 µM unless noted.
Another experiment has as its system M14 melanoma. Particulars: 10 µM unless noted.
The next experiment deals with RXF 393 renal. Particulars: 10 µM unless noted.
Another experiment deals with UACC-257 melanoma. Particulars: 10 µM.

Each structure is given as a SMILES string. The panel holds about 83,000 compounds, 20% with a hit somewhere; the sample as a whole holds those more often.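 Treatment: one concentration, 48 hours, 96-well format. Scoring: percent growth, with anything below 10 considered active.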 Unmarked numbers belong to inactive results. Activity calls are given as the source filed them.

With `COc1cccc2cc(-c3cc4ccccc4[nH]3)c(=NC(=O)c3ccc(Cl)cc3)oc12`, the growth in the experiment with NCI-H226 lung was 83.2%; in the experiment on NCI-H322M lung, 93.3%; in the experiment with HOP-62 NSCLC, 57.7%; with NCI-H460 lung it was 85.3%; in the experiment on HOP-92 NSCLC, -0.489% (active); in the experiment with NCI-H522 lung, 9.69% (active). Moreover, the growth is 65.5% in the experiment with A549/ATCC NSCLC; 69.5% with 786-0 renal; 100% with COLO 205 colon; 85.5% with DU-145 prostate; 39.7% in the experiment on K-562 leukemia; 58.5% in the experiment on MALME-3M melanoma. Further, the growth was 54.3% with MDA-MB-231 breast; 53.5% in the experiment with SF-268 CNS; 67.3% with SF-295 CNS; 58.2% in the experiment with SF-539 CNS; -28.9% (active) in the experiment with M14 melanoma.
On to `Nc1cccc2c1CN(C1CCC(=O)NC1=O)C2=O` (configuration not stated), for which the growth in the experiment on NCI-H226 lung is 108%; with NCI-H322M lung, 111%; in the experiment on HOP-62 NSCLC it was 106%; with NCI-H460 lung, 102%; with HOP-92 NSCLC it was 22.6%; in the experiment on NCI-H522 lung, 56%. Further, the growth in the experiment with A549/ATCC NSCLC was 106%; in the experiment with 786-0 renal, 107%; with COLO 205 colon, 111%; in the experiment with DU-145 prostate, 107%; in the experiment on K-562 leukemia, 132%; with MALME-3M melanoma it was 119%. The growth in the experiment with MDA-MB-231 breast is 107%; in the experiment on RXF 393 renal, -17.4% (active); in the experiment on SF-268 CNS it was 102%; in the experiment with SF-295 CNS it was 116%; in the experiment with SF-539 CNS, 94.7%; with M14 melanoma, 101%.
Turning to `CCN1C(=O)N(CC)C2C1NN=c1s/c(=C\c3cccc(F)c3)c(=O)n12` (configuration not stated), the growth in the experiment on NCI-H226 lung was 105%; in the experiment with NCI-H322M lung, 49.6%; with HOP-62 NSCLC, 42.2%; in the experiment with NCI-H460 lung it was 1.33% (active); in the experiment with HOP-92 NSCLC, 29.6%; in the experiment on NCI-H522 lung, -0.955% (active). In addition, the growth was 27% with A549/ATCC NSCLC; 12.2% in the experiment with 786-0 renal; -5.47% (active) with COLO 205 colon; 5.59% (active) with DU-145 prostate; 8.99% (active) with K-562 leukemia; 48.7% in the experiment with MALME-3M melanoma. The growth in the experiment on MDA-MB-231 breast is 25.8%; in the experiment on SF-268 CNS, 58.3%; in the experiment on SF-295 CNS it was 9.94% (active); in the experiment on SF-539 CNS, -9.53% (active); in the experiment with M14 melanoma it was 47.6%.
As for `Cc1ccc(Oc2nc3ccccc3cc2-c2nnc(Cn3c(COc4ccccc4)nc4ccccc43)o2)cc1`, the growth in the experiment with NCI-H226 lung is 64.9%; with NCI-H322M lung, 92.3%; in the experiment on HOP-62 NSCLC it was 49.8%; with NCI-H460 lung, 94.1%; with HOP-92 NSCLC it was 14.2%; in the experiment on NCI-H522 lung, 70.2%. Besides, the growth with A549/ATCC NSCLC is 81.3%; in the experiment with 786-0 renal it was 62.7%; with COLO 205 colon, 84.6%; in the experiment on DU-145 prostate, 63.5%; with K-562 leukemia, -3.18% (active); in the experiment with MALME-3M melanoma it was 72.5%. In addition, the growth is 47.7% in the experiment on MDA-MB-231 breast; 60.3% in the experiment with RXF 393 renal; 20.6% in the experiment with SF-268 CNS; 92% with SF-295 CNS; 63.3% with SF-539 CNS; 94.6% in the experiment on UACC-257 melanoma. For the same compound, the growth in the experiment on M14 melanoma is 45.5%.
With `Cc1nc(Nc2cccnc2)sc1C(=O)/C=C/c1ccc(F)cc1`, the growth with NCI-H226 lung was 55.7%; in the experiment on NCI-H322M lung, 47.9%; with HOP-62 NSCLC, 30.4%; in the experiment with NCI-H460 lung, 59.8%; with HOP-92 NSCLC, 88.6%; in the experiment on NCI-H522 lung it was 52%. Further, the growth was 25.2% in the experiment with A549/ATCC NSCLC; 13.8% in the experiment on 786-0 renal; 56.4% with COLO 205 colon; 9.5% (active) with DU-145 prostate; 11.4% with K-562 leukemia; 88.1% with MALME-3M melanoma. Also, the growth with MDA-MB-231 breast was 89.2%; in the experiment with RXF 393 renal, 18.1%; with SF-268 CNS, 42.1%; in the experiment on SF-295 CNS it was 42.4%; with SF-539 CNS, 18.2%; with UACC-257 melanoma, 73.5%. In the experiment with M14 melanoma, the growth was 25.5%.
For the compound `COc1cccc(-c2nc3sccn3c2-c2ccnc(NCCNS(=O)(=O)c3ccccc3)n2)c1`, the growth is 43.1% in the experiment on NCI-H226 lung; 81.7% in the experiment on NCI-H322M lung; 114% in the experiment with HOP-62 NSCLC; 62.4% in the experiment with NCI-H460 lung; 62.6% with HOP-92 NSCLC; 49.5% in the experiment on NCI-H522 lung. Also, the growth was 64.8% in the experiment with A549/ATCC NSCLC; 56.7% in the experiment with 786-0 renal; 34.1% in the experiment with COLO 205 colon; 65.8% in the experiment with DU-145 prostate; 36.9% with K-562 leukemia; 66.6% in the experiment with MALME-3M melanoma. Besides, the growth in the experiment on MDA-MB-231 breast is 63.5%; in the experiment on RXF 393 renal, 64.2%; with SF-268 CNS it was 62.7%; in the experiment on SF-295 CNS, 63.6%; in the experiment with SF-539 CNS, 79.9%; with UACC-257 melanoma, 81.4%. In the experiment on M14 melanoma, the growth was 35.8%.
For the compound `COc1ccc(C2=NN(c3ccc(S(N)(=O)=O)cc3)C(c3cn(-c4ccccc4)nc3-c3ccc(Cl)cc3)C2)cc1` (configuration not stated), the growth was 101% in the experiment with NCI-H226 lung; 94.4% with NCI-H322M lung; 95.3% with HOP-62 NSCLC; 89% with NCI-H460 lung; 110% in the experiment with HOP-92 NSCLC; 71.1% with NCI-H522 lung. Besides, the growth in the experiment on 786-0 renal is 105%; in the experiment on COLO 205 colon it was 93.7%; with DU-145 prostate, 95.2%; in the experiment on K-562 leukemia, 66.9%; with MDA-MB-231 breast, 93.5%; with RXF 393 renal, 97.3%. Moreover, the growth with SF-268 CNS was 85.6%; with SF-295 CNS, 93.1%; with SF-539 CNS, 102%; in the experiment on UACC-257 melanoma, 95.4%; in the experiment on M14 melanoma, 83.9%.
As for `NC(=O)c1c(NC(=O)c2ccc3c(c2)OCO3)sc2c1CCC(=O)C2`, the growth in the experiment on NCI-H226 lung was -5.74% (active); in the experiment on NCI-H322M lung, 14.8%; in the experiment with HOP-62 NSCLC, 14.9%; in the experiment with NCI-H460 lung, 3.04% (active); with HOP-92 NSCLC it was -21% (active); in the experiment with NCI-H522 lung, -58.9% (active). Besides, the growth is -9.76% (active) in the experiment with A549/ATCC NSCLC; 12.2% in the experiment on 786-0 renal; -42.2% (active) with COLO 205 colon; 40% in the experiment on DU-145 prostate; 1.31% (active) in the experiment with K-562 leukemia; -44% (active) in the experiment with MALME-3M melanoma. Further, the growth with MDA-MB-231 breast is -20.5% (active); in the experiment with SF-268 CNS, 21.5%; in the experiment with SF-295 CNS, -4.12% (active); in the experiment with SF-539 CNS it was -55.5% (active); in the experiment with M14 melanoma, 16.7%.
As to `COc1cc(NC(=O)c2cc3ccccc3nc2Nc2ccc(F)cc2)cc(OC)c1OC`, the growth is 43% in the experiment on NCI-H226 lung; 65.8% in the experiment on NCI-H322M lung; 83.2% in the experiment with HOP-62 NSCLC; 40.3% in the experiment on NCI-H460 lung; 28.5% with HOP-92 NSCLC; 49.8% in the experiment on NCI-H522 lung. The growth in the experiment with A549/ATCC NSCLC is 42.8%; with 786-0 renal, 53.5%; in the experiment on COLO 205 colon it was 38%; in the experiment with DU-145 prostate, 69.8%; in the experiment on K-562 leukemia, 37.3%; with MALME-3M melanoma it was 66.7%. In addition, the growth was 51.2% in the experiment on MDA-MB-231 breast; 50.6% in the experiment with RXF 393 renal; 50.9% in the experiment on SF-268 CNS; 39.5% in the experiment on SF-295 CNS; 40.5% in the experiment with SF-539 CNS; 27.6% with UACC-257 melanoma. Further, the growth in the experiment on M14 melanoma was 30.2%.
